Measurements from the supplement of paper PMC11732987, “Enantioselective OTUD7B fragment discovery through chemoproteomics screening and high-throughput optimisation” (Communications Chemistry, 2025).

Key:
Experiment in all cases: log2 ratio of Biotin-Ahx-Ub-VS probe labelling (fragment/DMSO); higher = less target engagement (more negative = stronger competition), active = hit call of the paper (q ≤ 0.05, log2 ratio ≤ -1)
Details in all cases: compound concentration: 200 uM; treatment time: 3 h
USP9X = USP9X (UniProt Q93008)
How it was run: (§1)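 HEK293T lysate (495 µg per sample, in Tris/CHAPS/IGEPAL buffer with protease inhibitors) was treated in triplicate with fragment at 200 µM or with DMSO for 3 h. It was then treated with Biotin-Ahx-Ub-VS (0.5 µM final) for 1 h. Labelled DUBs were NeutrAvidin-enriched, digested with LysC and trypsin, and run by diaPASEF LC-MS/MS. Spectronaut label-free quantities were global-median-normalised. Values are average log2 ratios fragment/DMSO by unpaired t-test, using proteins with ≥2 unique peptides.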

UniProt O00487 = molecular target: UniProt O00487
How it was run: as §1

UniProt O00507 = molecular target: UniProt O00507
How it was run: as §1

UniProt P51784 = molecular target: UniProt P51784
How it was run: as §1

UniProt Q5T2D3 = molecular target: T1, UniProt Q5T2D3
T1 sequence (whole entry): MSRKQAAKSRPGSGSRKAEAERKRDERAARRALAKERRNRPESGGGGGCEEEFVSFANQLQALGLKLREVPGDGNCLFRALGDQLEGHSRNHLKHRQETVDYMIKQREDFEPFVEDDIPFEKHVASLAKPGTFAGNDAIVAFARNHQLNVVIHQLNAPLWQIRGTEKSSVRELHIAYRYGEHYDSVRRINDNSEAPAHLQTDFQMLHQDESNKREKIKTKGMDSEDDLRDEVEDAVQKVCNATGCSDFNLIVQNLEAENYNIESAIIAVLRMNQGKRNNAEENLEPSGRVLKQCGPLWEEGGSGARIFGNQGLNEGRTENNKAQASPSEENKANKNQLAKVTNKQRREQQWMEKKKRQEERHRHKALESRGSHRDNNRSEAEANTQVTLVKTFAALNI
How it was run: as §1

UniProt Q8TE49 = molecular target: T2, UniProt Q8TE49
T2 sequence (whole entry): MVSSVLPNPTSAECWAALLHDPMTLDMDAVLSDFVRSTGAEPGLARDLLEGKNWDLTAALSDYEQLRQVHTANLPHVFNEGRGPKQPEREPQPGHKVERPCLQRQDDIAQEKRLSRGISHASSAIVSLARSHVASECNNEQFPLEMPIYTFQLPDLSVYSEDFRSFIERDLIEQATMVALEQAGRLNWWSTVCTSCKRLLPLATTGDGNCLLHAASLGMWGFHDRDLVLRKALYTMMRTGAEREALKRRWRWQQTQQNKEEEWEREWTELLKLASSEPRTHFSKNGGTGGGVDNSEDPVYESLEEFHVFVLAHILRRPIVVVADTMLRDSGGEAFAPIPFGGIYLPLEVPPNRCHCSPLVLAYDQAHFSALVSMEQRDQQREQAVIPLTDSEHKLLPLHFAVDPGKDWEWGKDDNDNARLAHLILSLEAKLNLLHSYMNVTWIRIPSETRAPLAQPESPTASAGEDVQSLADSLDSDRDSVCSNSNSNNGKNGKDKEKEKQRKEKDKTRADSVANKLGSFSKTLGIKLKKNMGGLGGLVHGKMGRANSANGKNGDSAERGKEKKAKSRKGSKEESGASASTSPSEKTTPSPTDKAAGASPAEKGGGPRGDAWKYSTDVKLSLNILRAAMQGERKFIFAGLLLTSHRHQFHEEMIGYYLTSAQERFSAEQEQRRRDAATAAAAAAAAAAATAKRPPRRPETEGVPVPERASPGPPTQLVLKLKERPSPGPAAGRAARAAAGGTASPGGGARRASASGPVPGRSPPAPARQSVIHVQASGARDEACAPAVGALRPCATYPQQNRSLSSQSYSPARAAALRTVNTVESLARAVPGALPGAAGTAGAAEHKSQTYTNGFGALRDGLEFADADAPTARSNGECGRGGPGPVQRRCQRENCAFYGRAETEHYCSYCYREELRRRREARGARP
How it was run: as §1

UniProt Q9P2H5 = molecular target: T3, UniProt Q9P2H5
T3 sequence (whole entry): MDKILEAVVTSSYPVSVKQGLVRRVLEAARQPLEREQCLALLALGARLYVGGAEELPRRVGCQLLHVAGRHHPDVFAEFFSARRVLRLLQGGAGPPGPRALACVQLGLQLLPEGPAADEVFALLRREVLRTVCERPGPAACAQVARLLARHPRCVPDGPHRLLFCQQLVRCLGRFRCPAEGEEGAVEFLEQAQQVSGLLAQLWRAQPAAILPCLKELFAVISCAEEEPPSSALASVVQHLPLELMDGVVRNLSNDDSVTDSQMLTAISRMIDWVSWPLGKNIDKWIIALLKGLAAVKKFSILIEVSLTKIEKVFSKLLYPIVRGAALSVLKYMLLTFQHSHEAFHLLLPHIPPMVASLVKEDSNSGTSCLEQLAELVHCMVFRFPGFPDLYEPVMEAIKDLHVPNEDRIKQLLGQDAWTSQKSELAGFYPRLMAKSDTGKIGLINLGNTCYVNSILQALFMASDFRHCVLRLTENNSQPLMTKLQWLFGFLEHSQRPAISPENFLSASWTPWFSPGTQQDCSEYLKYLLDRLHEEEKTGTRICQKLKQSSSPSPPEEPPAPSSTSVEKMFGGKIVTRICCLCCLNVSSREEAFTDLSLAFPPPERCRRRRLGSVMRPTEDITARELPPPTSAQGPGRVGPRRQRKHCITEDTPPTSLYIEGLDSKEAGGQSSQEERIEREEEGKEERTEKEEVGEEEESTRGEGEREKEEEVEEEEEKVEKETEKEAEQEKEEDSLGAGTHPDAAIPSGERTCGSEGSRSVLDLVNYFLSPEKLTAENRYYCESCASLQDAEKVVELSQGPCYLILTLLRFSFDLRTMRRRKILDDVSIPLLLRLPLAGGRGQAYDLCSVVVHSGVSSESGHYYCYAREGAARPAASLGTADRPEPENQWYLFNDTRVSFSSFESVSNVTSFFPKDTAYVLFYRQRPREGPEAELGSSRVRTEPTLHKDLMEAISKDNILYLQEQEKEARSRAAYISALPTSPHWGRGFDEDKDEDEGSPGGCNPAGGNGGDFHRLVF
How it was run: as §1

UniProt Q9UGI0 = molecular target: T4, UniProt Q9UGI0
T4 sequence (whole entry): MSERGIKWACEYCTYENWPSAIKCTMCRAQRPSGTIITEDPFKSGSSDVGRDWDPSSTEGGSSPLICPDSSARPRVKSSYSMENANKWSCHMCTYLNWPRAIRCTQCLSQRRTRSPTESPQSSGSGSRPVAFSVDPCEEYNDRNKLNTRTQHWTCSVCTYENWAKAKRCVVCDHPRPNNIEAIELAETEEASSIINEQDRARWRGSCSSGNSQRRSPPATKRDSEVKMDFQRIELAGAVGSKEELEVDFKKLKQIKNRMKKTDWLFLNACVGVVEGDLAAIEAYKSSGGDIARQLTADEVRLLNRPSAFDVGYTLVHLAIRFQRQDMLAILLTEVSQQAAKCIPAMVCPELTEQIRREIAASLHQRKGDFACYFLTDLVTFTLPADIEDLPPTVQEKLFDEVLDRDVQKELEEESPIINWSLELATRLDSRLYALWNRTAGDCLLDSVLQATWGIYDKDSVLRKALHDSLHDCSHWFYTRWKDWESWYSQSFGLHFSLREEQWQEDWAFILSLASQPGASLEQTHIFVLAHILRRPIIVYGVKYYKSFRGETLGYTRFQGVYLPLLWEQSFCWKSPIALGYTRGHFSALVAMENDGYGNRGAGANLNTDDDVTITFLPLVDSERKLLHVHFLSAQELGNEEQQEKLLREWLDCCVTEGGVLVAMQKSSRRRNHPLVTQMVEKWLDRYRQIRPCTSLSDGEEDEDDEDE
How it was run: as §1

YOD1 = molecular target: T5, YOD1 (UniProt Q5VVQ6)
T5 sequence (whole entry): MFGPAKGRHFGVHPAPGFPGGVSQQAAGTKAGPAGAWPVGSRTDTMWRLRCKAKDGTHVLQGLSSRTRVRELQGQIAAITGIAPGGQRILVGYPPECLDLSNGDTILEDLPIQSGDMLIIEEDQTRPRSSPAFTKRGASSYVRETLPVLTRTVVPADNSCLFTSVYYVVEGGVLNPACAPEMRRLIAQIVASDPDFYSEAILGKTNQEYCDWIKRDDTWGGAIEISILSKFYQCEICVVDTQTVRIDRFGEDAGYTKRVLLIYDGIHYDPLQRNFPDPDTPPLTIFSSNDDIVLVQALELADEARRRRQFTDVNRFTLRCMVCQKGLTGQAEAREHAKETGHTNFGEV
How it was run: as §1

Measured: log2 ratio of Biotin-Ahx-Ub-VS probe labelling

Chain of UniProt O00487 (O00487 whole entry): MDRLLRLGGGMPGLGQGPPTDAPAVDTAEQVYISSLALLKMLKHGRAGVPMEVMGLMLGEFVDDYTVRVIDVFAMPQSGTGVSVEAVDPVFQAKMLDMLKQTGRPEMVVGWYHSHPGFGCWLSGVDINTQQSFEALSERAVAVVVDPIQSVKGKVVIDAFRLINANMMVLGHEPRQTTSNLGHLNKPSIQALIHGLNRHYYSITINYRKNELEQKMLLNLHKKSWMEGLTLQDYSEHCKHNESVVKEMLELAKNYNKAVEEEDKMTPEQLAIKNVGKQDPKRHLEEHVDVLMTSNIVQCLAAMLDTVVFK
Chain of USP9X (Q93008 whole entry, the tested form may be a part): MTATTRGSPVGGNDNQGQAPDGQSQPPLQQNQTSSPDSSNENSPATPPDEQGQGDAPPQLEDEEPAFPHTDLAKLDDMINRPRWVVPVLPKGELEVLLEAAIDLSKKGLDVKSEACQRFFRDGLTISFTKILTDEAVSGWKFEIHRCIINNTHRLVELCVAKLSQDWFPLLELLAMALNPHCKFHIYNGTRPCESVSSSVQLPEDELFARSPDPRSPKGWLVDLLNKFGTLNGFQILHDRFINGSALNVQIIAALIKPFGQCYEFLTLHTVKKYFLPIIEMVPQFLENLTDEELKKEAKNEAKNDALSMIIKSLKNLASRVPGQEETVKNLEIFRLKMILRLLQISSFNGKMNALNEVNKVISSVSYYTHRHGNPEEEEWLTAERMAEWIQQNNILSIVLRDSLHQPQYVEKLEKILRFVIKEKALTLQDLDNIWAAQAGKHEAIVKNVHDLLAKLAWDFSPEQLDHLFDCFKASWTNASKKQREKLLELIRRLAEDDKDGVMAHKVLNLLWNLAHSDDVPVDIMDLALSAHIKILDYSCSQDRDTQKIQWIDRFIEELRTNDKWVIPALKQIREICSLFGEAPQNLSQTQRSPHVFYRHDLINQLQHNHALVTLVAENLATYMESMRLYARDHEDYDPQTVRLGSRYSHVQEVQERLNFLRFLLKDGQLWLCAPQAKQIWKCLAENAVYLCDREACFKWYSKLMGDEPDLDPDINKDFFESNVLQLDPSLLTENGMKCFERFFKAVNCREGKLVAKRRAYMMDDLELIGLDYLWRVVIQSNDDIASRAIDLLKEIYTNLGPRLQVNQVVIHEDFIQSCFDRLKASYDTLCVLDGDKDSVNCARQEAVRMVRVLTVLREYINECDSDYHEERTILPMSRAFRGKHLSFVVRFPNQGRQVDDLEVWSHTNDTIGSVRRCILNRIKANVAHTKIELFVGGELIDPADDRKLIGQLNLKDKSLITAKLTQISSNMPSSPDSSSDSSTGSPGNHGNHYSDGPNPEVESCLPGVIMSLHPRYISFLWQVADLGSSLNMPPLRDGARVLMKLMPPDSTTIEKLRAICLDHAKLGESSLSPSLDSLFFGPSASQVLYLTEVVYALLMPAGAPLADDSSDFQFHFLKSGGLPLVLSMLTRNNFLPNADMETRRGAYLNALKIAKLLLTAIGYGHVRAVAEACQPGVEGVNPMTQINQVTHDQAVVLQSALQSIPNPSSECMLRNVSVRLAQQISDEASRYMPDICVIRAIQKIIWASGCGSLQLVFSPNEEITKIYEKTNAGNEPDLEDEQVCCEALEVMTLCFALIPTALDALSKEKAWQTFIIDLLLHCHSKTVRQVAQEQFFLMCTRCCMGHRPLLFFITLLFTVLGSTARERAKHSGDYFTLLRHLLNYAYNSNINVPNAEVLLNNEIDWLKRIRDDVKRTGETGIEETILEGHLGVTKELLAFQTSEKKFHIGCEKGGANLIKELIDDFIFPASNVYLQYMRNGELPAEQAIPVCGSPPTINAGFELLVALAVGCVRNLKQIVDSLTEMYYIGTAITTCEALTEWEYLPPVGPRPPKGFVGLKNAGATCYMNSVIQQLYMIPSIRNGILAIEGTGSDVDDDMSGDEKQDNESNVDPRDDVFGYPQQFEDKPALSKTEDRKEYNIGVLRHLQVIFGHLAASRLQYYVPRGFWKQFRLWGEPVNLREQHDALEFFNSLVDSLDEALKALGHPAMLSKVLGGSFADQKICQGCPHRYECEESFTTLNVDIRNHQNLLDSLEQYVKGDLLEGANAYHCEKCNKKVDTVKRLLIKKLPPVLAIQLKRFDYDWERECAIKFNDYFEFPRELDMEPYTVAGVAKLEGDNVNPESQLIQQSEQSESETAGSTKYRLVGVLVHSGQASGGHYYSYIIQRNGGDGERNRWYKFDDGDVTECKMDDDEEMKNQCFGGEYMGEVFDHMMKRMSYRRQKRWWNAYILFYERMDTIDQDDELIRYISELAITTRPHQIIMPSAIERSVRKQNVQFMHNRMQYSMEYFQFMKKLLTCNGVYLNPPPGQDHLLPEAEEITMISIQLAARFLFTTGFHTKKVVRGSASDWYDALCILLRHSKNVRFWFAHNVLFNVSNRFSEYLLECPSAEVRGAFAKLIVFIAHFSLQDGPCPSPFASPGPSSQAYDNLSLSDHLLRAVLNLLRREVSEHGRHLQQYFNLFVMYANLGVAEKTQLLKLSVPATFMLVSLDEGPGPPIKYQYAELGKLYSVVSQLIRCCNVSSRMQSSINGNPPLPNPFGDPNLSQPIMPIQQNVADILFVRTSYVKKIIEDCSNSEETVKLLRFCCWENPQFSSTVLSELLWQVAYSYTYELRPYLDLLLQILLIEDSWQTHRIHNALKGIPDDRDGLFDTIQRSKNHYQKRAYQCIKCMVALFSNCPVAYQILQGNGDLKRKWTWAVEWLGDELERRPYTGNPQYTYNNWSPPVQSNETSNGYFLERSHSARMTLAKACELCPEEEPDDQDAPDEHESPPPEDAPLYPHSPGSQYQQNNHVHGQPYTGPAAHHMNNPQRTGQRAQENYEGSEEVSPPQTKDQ
Chain of UniProt P51784 (P51784 whole entry): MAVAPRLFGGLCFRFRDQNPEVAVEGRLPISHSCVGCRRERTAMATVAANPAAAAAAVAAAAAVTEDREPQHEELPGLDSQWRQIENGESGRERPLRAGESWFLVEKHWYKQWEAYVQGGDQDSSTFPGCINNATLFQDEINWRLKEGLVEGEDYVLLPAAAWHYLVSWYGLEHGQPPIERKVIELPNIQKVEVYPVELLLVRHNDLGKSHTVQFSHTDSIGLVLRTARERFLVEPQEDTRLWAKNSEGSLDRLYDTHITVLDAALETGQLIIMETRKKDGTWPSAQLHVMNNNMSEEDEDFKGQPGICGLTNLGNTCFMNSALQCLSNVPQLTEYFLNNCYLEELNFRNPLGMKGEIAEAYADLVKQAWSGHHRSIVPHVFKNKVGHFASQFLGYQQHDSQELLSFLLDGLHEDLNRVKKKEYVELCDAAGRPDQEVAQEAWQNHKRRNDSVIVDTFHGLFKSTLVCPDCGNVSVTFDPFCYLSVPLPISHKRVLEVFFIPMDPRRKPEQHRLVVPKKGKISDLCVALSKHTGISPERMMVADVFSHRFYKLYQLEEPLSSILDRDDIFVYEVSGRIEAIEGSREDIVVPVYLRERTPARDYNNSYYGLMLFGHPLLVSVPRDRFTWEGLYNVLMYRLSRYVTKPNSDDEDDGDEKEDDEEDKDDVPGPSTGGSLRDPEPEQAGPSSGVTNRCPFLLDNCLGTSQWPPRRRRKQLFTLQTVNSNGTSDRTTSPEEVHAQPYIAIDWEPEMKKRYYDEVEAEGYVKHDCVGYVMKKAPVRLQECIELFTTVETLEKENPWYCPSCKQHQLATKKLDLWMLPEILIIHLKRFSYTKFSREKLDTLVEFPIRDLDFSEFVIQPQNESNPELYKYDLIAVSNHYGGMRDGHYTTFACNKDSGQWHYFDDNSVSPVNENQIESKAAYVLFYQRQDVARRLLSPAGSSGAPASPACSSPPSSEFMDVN

O=C(CCl)Nc1ccccc1C(F)(F)F
inactive: USP9X -0.0415 | UniProt O00487 -0.162 | UniProt O00507 -0.463 | UniProt P51784 -0.127 | UniProt Q5T2D3 -0.319 | UniProt Q8TE49 -0.411 | UniProt Q9P2H5 0.0663 | UniProt Q9UGI0 -0.466 | YOD1 -0.621
